Among the data in article PMC7862700, “An all-to-all approach to the identification of sequence-specific readers for epigenetic DNA modifications on cytosine” are binding signal values, retold here.

Experiment in all cases: DAPPL (digital affinity profiling via proximity ligation, sequencing); 10 mM Tris-HCl pH 7.5, 50 mM NaCl, 1 mM DTT, 4% glycerol, room temperature, 30 min; GST-TFs on glutathione beads, 16-mer random dsDNA library, 0.1% formaldehyde crosslink after washing; high values mean tight binding
Holding throughout (settings): protein: recombinant; tags: N-terminal GST; dsDNA, one strand shown

One experiment deals with T1, FLI1 (Homo sapiens, UniProt Q01543 1-452).
T1 sequence: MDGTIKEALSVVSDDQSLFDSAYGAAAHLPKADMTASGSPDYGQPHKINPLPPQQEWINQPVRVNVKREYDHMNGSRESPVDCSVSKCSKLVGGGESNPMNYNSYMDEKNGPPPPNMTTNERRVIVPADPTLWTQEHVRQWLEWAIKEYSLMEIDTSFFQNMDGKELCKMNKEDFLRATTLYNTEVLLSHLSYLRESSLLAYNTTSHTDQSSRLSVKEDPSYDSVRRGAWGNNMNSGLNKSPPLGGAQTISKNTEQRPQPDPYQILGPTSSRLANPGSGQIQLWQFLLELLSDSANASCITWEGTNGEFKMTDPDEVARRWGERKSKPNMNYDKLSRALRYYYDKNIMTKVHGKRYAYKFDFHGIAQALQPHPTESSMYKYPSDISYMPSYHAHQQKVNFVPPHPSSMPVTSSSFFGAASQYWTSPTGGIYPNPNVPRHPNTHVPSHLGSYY
The method, boiled down: (§1)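 Binding signal is defined as a hexamer's read frequency for one factor over its frequency for the tag-only sample. To obtain reads, GST-fused human transcription factors were expressed in yeast, captured on glutathione beads, barcoded with DNA and pooled with that sample. Pools met 200 nmole of a 16-mer random double-stranded DNA library in Tris/NaCl/DTT/glycerol buffer for 30 min at room temperature before washing, 0.1% formaldehyde crosslinking, proximity ligation (BsaI/T4 ligase, 1 h, 37 °C), PCR and Illumina NextSeq500 sequencing.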

A further experiment concerns the target T2, ELK1 (Homo sapiens, UniProt P19419 1-428).
T2 sequence: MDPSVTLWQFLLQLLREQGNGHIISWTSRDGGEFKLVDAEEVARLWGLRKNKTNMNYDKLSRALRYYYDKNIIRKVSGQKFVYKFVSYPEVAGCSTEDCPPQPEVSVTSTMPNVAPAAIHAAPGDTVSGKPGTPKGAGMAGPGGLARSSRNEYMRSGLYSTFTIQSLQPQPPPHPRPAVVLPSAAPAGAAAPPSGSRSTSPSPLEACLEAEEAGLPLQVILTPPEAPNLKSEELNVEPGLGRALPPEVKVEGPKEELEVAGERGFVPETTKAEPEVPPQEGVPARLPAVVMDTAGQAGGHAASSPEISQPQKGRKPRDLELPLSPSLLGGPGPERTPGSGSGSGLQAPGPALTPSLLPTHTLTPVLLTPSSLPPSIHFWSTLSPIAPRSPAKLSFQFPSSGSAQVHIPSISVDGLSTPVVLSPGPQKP
Summed up: as §1

For a further experiment, the target named is T3, GABPA (Homo sapiens, UniProt Q06546 1-454).
T3 sequence: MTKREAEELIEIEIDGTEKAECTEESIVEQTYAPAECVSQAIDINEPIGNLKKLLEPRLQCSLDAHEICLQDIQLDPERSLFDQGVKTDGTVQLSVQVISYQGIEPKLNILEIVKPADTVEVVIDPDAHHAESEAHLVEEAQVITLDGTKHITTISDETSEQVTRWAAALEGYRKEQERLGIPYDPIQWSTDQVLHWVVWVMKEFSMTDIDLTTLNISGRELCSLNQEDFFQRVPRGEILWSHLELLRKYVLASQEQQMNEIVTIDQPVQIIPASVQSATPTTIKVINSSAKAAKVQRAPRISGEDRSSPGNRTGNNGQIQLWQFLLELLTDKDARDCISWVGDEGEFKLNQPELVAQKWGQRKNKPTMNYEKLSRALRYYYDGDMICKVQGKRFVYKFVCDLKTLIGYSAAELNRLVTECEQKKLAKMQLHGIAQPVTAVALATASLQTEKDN
Summed up: as §1

Another experiment addresses T4, ERG (Homo sapiens, UniProt P11308 1-479).
T4 sequence: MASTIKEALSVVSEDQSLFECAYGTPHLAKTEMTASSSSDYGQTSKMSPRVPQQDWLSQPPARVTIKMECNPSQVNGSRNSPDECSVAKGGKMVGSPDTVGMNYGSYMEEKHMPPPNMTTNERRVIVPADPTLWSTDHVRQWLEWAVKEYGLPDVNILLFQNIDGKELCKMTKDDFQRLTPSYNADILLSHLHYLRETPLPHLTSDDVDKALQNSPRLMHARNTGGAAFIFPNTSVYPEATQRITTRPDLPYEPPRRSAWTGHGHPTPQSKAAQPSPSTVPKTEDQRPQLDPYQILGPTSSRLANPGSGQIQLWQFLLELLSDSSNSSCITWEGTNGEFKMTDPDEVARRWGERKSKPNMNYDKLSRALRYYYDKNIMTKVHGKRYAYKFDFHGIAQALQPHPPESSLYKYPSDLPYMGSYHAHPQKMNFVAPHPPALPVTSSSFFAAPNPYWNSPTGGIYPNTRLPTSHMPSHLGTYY
The method, boiled down:
as §1

The next experiment concerns the target ELF1 (Homo sapiens, UniProt P32519 1-619). Summed up: as §1
For the next experiment, the target named is T5, EHF (Homo sapiens, UniProt Q9NZC4 1-300).
T5 sequence: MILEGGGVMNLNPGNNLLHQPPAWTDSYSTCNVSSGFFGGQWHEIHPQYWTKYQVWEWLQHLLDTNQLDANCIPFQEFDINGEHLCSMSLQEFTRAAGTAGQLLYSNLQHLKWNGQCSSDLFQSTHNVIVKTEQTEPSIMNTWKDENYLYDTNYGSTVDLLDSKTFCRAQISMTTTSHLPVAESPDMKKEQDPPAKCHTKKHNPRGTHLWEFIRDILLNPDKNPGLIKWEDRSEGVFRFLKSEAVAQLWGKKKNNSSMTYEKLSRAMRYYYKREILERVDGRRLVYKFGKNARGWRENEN
Summed up:
as §1

A further experiment has as its target SPI1 (Homo sapiens, UniProt P17947 1-270). Summed up: as §1
A further experiment concerns the target SPIB (Homo sapiens, UniProt Q01892 1-262). The method, boiled down: as §1
The target in another experiment is T6, ELK3 (Homo sapiens, UniProt P41970 1-407).
T6 sequence: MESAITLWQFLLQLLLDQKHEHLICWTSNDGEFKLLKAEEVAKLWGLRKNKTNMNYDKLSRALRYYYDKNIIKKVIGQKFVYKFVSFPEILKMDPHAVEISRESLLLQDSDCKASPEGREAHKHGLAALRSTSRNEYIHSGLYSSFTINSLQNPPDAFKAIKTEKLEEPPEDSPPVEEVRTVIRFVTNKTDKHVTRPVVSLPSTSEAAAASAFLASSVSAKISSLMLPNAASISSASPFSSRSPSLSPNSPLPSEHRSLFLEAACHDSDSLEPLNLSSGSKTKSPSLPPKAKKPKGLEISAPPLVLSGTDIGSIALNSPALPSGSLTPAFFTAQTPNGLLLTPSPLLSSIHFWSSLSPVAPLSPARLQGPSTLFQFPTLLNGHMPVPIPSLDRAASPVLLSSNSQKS
Summed up: as §1

The target in a further experiment is T7, FEV (Homo sapiens, UniProt Q99581 1-238).
T7 sequence: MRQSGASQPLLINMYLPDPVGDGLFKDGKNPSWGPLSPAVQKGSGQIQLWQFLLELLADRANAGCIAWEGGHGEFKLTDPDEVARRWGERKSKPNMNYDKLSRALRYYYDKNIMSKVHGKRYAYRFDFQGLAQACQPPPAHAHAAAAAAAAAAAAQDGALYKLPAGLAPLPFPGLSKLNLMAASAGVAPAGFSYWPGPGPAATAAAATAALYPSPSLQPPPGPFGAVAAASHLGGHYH
The method, boiled down:
as §1

A further experiment addresses ETV5 (Homo sapiens, UniProt P41161 1-510). The method, boiled down:
as §1

The target in the next experiment is T8, SPIC (Homo sapiens, UniProt Q8N5J4 1-248).
T8 sequence: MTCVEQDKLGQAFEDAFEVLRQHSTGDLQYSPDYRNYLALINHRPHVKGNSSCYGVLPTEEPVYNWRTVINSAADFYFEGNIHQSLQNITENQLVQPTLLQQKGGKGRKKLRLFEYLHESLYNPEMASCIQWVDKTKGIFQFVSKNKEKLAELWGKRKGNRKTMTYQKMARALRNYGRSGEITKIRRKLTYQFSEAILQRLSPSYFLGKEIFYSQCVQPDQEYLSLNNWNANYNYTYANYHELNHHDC
The method, boiled down:
as §1

The target of the next experiment is ELF4 (Homo sapiens, UniProt Q99607 1-663). The method, boiled down:
as §1

The next experiment deals with T9, ELK4 (Homo sapiens, UniProt P28324-2 1-405).
T9 sequence: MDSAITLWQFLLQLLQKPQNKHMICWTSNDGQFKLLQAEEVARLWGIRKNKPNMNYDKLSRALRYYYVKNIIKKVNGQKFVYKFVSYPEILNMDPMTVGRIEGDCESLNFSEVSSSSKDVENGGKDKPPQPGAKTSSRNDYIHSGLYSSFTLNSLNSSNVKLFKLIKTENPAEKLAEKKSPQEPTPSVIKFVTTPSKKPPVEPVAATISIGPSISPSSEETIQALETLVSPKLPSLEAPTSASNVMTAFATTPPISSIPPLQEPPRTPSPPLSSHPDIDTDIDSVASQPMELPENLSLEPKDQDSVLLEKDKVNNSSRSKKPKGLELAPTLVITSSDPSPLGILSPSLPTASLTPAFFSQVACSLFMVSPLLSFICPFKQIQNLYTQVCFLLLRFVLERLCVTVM
The method, boiled down: as §1

The target of another experiment is T10, ETV2 (Homo sapiens, UniProt O00321 1-342).
T10 sequence: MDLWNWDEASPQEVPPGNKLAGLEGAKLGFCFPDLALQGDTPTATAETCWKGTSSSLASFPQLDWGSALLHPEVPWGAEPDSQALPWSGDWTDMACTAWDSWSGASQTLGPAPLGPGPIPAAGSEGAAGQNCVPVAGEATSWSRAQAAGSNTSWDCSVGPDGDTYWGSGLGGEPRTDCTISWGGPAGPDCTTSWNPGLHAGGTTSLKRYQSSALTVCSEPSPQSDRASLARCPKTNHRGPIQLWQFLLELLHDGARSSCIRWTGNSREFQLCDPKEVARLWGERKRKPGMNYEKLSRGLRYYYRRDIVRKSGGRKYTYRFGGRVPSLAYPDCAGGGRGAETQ
Summed up:
as §1

The target in the next experiment is T11, ELF3 (Homo sapiens, UniProt P78545 1-371).
T11 sequence: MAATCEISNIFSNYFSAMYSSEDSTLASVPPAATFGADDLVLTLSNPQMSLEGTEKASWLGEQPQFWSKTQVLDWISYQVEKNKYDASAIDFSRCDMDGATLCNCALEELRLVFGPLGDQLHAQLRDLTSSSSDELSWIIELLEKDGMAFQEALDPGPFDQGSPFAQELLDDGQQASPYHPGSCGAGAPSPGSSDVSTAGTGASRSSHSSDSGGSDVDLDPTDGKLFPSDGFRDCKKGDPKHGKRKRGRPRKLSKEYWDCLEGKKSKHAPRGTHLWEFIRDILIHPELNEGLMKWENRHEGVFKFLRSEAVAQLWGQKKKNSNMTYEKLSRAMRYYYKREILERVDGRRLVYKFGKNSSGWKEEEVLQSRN
The method, boiled down: as §1

Another experiment has as its target ETV1 (Homo sapiens, UniProt P50549 1-477). Summed up: as §1

Chain of ELF4 (Q99607 whole entry): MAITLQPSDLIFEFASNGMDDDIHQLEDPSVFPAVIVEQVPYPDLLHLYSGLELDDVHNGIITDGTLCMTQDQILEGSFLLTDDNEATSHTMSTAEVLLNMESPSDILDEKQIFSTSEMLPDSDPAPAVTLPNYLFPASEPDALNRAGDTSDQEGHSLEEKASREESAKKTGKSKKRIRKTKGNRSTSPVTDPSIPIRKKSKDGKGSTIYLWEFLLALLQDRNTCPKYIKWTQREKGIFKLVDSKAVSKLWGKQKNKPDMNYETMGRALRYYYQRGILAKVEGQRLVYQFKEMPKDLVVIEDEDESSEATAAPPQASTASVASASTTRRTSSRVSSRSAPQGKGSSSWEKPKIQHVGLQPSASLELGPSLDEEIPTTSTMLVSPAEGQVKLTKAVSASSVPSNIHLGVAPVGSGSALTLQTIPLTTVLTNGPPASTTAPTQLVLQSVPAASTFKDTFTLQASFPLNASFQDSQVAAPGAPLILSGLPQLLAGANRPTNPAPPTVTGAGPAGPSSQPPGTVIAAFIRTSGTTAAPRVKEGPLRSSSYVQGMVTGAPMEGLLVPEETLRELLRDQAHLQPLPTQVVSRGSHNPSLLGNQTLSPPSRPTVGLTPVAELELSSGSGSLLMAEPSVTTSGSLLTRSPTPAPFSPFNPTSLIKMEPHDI
Chain of ETV1 (P50549 whole entry): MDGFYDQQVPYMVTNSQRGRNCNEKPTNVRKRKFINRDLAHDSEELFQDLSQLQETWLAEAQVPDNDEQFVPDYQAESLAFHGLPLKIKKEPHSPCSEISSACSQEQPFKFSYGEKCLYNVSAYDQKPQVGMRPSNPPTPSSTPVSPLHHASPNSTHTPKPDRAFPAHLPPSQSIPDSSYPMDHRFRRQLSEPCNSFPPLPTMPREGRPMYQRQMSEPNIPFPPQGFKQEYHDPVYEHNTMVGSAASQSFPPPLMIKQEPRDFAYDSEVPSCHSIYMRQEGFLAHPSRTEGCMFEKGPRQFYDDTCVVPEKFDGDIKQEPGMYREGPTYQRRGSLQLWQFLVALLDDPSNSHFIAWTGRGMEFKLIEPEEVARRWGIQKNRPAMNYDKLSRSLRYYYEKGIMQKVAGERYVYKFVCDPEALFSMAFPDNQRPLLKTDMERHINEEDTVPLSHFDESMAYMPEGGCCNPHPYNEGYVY
Chain of ELF1 (P32519 whole entry): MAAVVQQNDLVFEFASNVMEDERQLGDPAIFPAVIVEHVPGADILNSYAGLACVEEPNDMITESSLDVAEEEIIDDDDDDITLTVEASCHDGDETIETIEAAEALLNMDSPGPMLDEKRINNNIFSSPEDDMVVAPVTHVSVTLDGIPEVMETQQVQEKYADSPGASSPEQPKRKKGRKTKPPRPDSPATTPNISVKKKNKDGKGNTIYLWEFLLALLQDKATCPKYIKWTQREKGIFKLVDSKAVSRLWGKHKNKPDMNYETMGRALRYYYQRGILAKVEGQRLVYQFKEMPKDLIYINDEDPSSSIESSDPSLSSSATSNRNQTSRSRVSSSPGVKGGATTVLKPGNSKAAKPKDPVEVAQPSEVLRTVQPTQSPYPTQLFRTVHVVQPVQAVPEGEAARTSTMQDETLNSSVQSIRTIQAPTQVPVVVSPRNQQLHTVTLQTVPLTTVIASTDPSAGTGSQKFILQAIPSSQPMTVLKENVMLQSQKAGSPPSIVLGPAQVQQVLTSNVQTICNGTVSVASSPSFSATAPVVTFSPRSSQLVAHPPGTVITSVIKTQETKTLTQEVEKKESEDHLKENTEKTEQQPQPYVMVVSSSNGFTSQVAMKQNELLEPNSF
Chain of ETV5 (P41161 whole entry): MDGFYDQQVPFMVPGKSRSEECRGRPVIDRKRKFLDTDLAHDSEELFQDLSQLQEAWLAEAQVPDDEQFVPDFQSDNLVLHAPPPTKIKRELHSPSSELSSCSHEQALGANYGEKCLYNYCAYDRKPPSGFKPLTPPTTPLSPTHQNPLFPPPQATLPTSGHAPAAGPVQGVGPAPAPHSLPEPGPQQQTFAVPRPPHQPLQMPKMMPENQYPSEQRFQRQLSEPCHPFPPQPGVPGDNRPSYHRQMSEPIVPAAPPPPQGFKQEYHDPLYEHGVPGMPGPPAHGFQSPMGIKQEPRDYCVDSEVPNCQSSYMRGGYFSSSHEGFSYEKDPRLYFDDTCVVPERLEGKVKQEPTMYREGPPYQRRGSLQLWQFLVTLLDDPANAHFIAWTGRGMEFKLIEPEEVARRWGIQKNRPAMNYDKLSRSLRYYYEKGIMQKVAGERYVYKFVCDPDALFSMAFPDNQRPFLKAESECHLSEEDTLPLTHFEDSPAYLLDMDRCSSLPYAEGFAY
Chain of SPIB (Q01892 whole entry): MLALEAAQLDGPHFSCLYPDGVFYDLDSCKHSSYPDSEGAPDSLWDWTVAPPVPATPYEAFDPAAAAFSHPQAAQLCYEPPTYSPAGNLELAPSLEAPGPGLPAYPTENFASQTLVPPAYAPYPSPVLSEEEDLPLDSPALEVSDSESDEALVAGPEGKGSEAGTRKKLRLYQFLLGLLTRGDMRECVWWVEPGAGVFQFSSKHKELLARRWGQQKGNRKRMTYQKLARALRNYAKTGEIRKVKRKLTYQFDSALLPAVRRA

As to CCGGTT, the binding signal was 1.88 fold enrichment (6-mer frequency, TF over GST control) in the experiment with FLI1; 2.1 fold enrichment (6-mer frequency, TF over GST control) with ELK1; 1.89 fold enrichment (6-mer frequency, TF over GST control) with GABPA; 2.2 fold enrichment (6-mer frequency, TF over GST control) in the experiment with ERG; 1.96 fold enrichment (6-mer frequency, TF over GST control) with ELF1; 1.97 fold enrichment (6-mer frequency, TF over GST control) with EHF. Also, the binding signal was 2.11 fold enrichment (6-mer frequency, TF over GST control) with SPI1; 1.97 fold enrichment (6-mer frequency, TF over GST control) with SPIB; 2.26 fold enrichment (6-mer frequency, TF over GST control) with ELK3; 2.7 fold enrichment (6-mer frequency, TF over GST control) with FEV; 2.15 fold enrichment (6-mer frequency, TF over GST control) with ETV5; 1.68 fold enrichment (6-mer frequency, TF over GST control) with SPIC. For the same sequence, the binding signal in the experiment with ELF4 is 1.83 fold enrichment (6-mer frequency, TF over GST control); with ELK4, 1.87 fold enrichment (6-mer frequency, TF over GST control); with ETV2, 2.08 fold enrichment (6-mer frequency, TF over GST control); with ELF3 it was 2.09 fold enrichment (6-mer frequency, TF over GST control); in the experiment with ETV1, 2.04 fold enrichment (6-mer frequency, TF over GST control).
